# Measured values reported in ChEMBL document CHEMBL4513216, “Probing the Open Global Health Chemical Diversity Library for Multistage-Active Starting Points for Next-Generation Antimalarials” (ACS Infect Dis, 2020).
# Screen size: about 69,000 compounds; about 8,600 (12%) showed an effect of 50% or more. Only a selection was taken, and strong results are over-represented in it overall.
# Test system: Plasmodium berghei
# Assay: Screen against P. berghei liver stage (PbLuc), transformed with Luciferase, at 10uM
# Type: functional, HepG2
# Conditions: tested at 10 uM
row,SMILES,INHIBITION [%]
1,c1coc(CN2CCC3(CC2)COC(COCC2CC2)C3)c1 (centres undefined),-28.2
2,CCn1cc(-c2nn3c(C(F)(F)F)nnc3s2)cn1,-11.4
3,CC(c1cccc(-c2nccn2CCc2ccccn2)c1)N(C)C (centres undefined),36.5
4,CCc1cc(C(=O)N[C@H]2CN(CCS(C)(=O)=O)C[C@@H]2C2CC2)[nH]n1,55
5,O=C(C1CCOC1)N1CCC2(CCN(Cc3nccs3)C2)CC1 (centres undefined),46.2
6,O=S(=O)(c1ccc(F)c(F)c1)n1cc(Cl)cn1,42.1
7,Cc1cc(NC(=O)CN2CCN(c3nccs3)C(C)C2)no1 (centres undefined),19.2
8,COc1ccc2nnc(CCCC(=O)NCCc3ccccn3)n2n1,51.9
9,CN(Cc1nccs1)C1CCN(c2ncccn2)CC1,21.5
10,C1CCC(c2nn3c(C4CCCO4)nnc3s2)C1 (centres undefined),1.24
11,Cc1ccsc1CN(C)c1nc2c(cnn2C(C)(C)C)c(=O)[nH]1,70.7
12,O=C(Cn1cc(-c2ccccc2)ncc1=O)Nc1ncc[nH]1,81
13,Cn1c(=O)[nH]c(=O)n2c(CC(=O)Nc3ccc(Cl)c(Cl)c3)cnc12,20.1
14,CS(=O)(=O)NC(c1ccccc1)c1ccc2c(c1)CCCO2 (centres undefined),-9.98
15,COCC(=O)NCCc1nc(N(C)C)ncc1-c1ccncc1,14.325
16,O=C(c1ccccc1)N1CCC2(CC1)CC(Oc1ccccc1)CO2 (centres undefined),52
17,CCn1cc(CNC2CCN(c3cccc(C)c3C)CC2)cn1,-12.1
18,CNC(=O)[C@@H]1C[C@H]2CN(C(=O)c3ccco3)C[C@H]2N1C(C)C,16.4
19,Cc1nc(C)n(CC2CCCN2c2ncnc3sccc23)n1 (centres undefined),-3.81
20,Cc1noc(C)c1CN(C)Cn1c(=O)n(C)c2ccccc21,28.2
21,O=C(NCc1ccccc1)[C@H]1C[C@H]2CN(C(=O)NC3CCCC3)C[C@@H]1O2,7.65
22,COc1ccc(-c2cc(C3CCNCC3)ccn2)cc1,23.9
23,Cc1nc2c(c(NC3CC3)n1)CCN(C(=O)C(C)(C)O)CC2,20.5
24,CN1CC(=O)N(c2cccc(F)c2)CC12CCN(Cc1ccncc1)C2 (centres undefined),-17.1
25,Cc1ccc(CN2CCC3(CC2)CN(C(=O)c2cnccn2)CCO3)o1,-14.2
26,Cc1cccc(Nc2ccc(C3CCCCN3)cn2)n1 (centres undefined),70.3
27,Cc1nc(NC(=O)N(C)Cc2ccsc2)nn1C,25.9

row,SMILES,INHIBITION [%]
1,Cn1ccc(CN2CCCC23CCN(Cc2nccn2C)CC3)n1,27.6
2,CNc1nc(C(=O)N2CCCn3nc(C(=O)N4CCCC4)cc3C2)cs1,26.5
3,O=C(NC1CCCN(Cc2c(F)cccc2F)C1)c1cc[nH]n1 (centres undefined),32.2
4,O=C(COCC1CC1)Nc1ncn(CC(=O)N2CCCCCC2)n1,-32.4
5,CCN(CC)S(=O)(=O)N1CCCC(c2cccc(C(=O)O)c2)C1 (centres undefined),-31.5
6,CC[C@@]1(O)CCN(Cc2cc(C3CCCCC3)no2)C[C@H]1O,56.6
7,Cc1ccc(NC2CCN(C(=O)CCc3ccsc3)CC2)nn1,-59.4
8,Cc1nc(C)n(CC2CCCN2Cc2cn3cc(Cl)ccc3n2)n1 (centres undefined),15.3
9,Cc1noc(C)c1CN1CCCC2(C1)CN(Cc1nccn1C)CCO2 (centres undefined),10
10,O=C(NCCc1cccs1)[C@H]1CO[C@H]2CCN(C3CCC3)C[C@H]2C1,62
11,CC1=C(C#N)C(=O)NC(=O)/C1=C\c1c(C)[nH]n(-c2ccc(C)cc2)c1=O,47.1
12,CCc1cnc(N2CC[C@@H]3CN(C(=O)c4ccco4)CCO[C@@H]3C2)nc1,92.5
13,CC(=O)NCC(=O)N1CCN(CCN(C)C)c2ncccc2C1,6.79
14,O[C@H]1[C@H](NCCSc2ccccn2)c2ccccc2C12CCNCC2,52.2
15,COC[C@H]1CNC(=O)[C@@H]2CCN(Cc3ccc(F)cc3)CC[C@H]12,34.4
16,CC(NC(=O)NCCC1=CCCCC1)c1nncn1C (centres undefined),15.7
17,Fc1cnc(N2CC[C@@H]3O[C@@H](COCc4cccnc4)CC[C@@H]32)nc1,31.4
18,Cc1cc(O)cc(=O)n1CCCC(=O)Nc1n[nH]c2cccc(F)c12,5.03
19,CC(=O)N1CCO[C@@H]2CN(C(=O)NCc3cccnc3)CC[C@@H]2C1,12.1
20,NC(=O)C1CCN(C(=O)NCc2cccnc2OC2CCCC2)C1 (centres undefined),11.2
21,CN1CCC(CN2CCC3(CCCN(Cc4ccoc4)C3)C2=O)CC1 (centres undefined),1.34
22,c1cnc(Nc2ccc(C3CCCCN3)cn2)cn1 (centres undefined),-15.1
23,CN(C)C(=O)COC1COC2(CCN(CC3CCOCC3)CC2)C1 (centres undefined),12.2
24,OCCN1CCC(Cc2nccs2)CC1,13.955
25,CC(C)C1CN(S(=O)(=O)N(C)C)CCCN1Cc1ccc(F)cc1 (centres undefined),12.8
26,Cc1cc(C)n(C2CCCN(C(=O)Cc3cccs3)C2)n1 (centres undefined),-5.25
27,CCOCC1CN(Cc2ccoc2)Cc2nn(C)cc21 (centres undefined),16.8
